Compound activity deposited in PubChem by several laboratories.
Granule exo inh – lytic granule exocytosis inhibition. TALL-104 LAMP-1 surface exposure, flow cytometry; cells stimulated with thapsigargin and PMA. inhibition, % at 10 µM. 360,000 tested, 0.66% active. AID 651702;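 active = inhibition above about 55%, limit read from the data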
ALR H2O2 inh – blocks human ALR sulfhydryl oxidase activity | purified ALR, DTT oxidation, H2O2 HRP-luminol luminescence | inhibition, % (concentration not given with the values) | P55789 | AID 485317 | 290,000 tested, 3.8% active;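 active = mean replicate inhibition above about 79%, with every replicate also reaching it, limit read from the data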
Target sequence (P55789 whole entry, looked up): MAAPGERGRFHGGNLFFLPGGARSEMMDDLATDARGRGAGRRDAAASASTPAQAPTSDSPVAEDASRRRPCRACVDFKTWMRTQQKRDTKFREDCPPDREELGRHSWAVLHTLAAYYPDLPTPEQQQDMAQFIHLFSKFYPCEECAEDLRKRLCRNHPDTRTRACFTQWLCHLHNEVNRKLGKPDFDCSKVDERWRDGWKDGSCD
GASC-1 inh – human JMJD2C demethylase inhibition; GST-JMJD2C(1-420) H3K9me3 demethylation, DELFIA europium; Q9H3R0; 330,000 tested, 0.069% active; AID 2099; inhibition, % at 2.35 µM;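 active = more than half of a compound's replicate wells show inhibition beyond 50%, single wells judged on their own value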;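 note: signal counts dimethyl H3K9 product captured on neutravidin plate; 0% = median of DMSO wells and 100% = 0.3 times that DMSO median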
Target sequence (Q9H3R0 1-420 limits assumed): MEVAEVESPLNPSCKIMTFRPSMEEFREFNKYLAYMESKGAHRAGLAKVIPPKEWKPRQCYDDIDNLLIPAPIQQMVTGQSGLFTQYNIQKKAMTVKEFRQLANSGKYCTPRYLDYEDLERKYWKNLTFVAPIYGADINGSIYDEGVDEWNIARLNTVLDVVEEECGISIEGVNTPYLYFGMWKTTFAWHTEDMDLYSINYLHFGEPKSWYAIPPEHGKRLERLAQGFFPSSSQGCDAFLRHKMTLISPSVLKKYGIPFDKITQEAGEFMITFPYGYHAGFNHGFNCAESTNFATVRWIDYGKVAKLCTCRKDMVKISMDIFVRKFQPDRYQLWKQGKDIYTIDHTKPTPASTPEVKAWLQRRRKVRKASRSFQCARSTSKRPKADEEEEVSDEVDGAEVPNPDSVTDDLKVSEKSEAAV
SMARCA2 activ – increases SMARCA2 function in MMTV reporter cells | activation, % at 9.1 µM | MG213 cells, MMTV-luciferase reporter, dexamethasone, overnight | 370,000 tested, 1% active; in the data active = activation above about 7.8%;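 note: 0% = vehicle wells and 100% = reference activator wells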
beta cell repl – inducers of beta-cell replication in MIN6 cells | MIN6 cells proliferation, ATPlite luminescence, 48 h; cells starved in 0.2% serum; 100% = growth in 10% serum | proliferation, % at 10 µM | 330,000 tested, 0.29% active;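 active = compounds whose signal lies at least 3.5 SD above the mean of all wells on their plate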;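 note: 0% = DMSO-treated cells in low-serum medium and 100% = 10% serum control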
PfM18AAP inh – blocks P. falciparum M18 aspartyl aminopeptidase | 290,000 tested, 1.2% active | inhibition, % at 7.35 µM | recombinant PfM18AAP, H-Glu-NHMec fluorogenic cleavage;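 active = inhibition above the campaign mean inhibition over all tested compounds plus 3 SD, cut at about 28% in these data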;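 note: 0% = plate median of test compound wells and 100% = 2 mM ZnCl2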
Granule exo CP1 – lytic granule exocytosis inhibition; shares compounds with Granule exo inh; TALL-104 cells, LAMP-1 externalization, flow cytometry; stimulated with PMA plus thapsigargin; inhibition, % at 10 µM; 1,500 tested, 11% active; in the data active = inhibition above about 60%;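 note: 0% = stimulated vehicle wells and 100% = unstimulated wells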
* = called active by the depositor; u = inconclusive; x = not tested or not shown. Shown are actives, neighbours in structure and some others; about 5.4% of the full set was active somewhere.

SMILES	Granule exo inh	ALR H2O2 inh	GASC-1 inh	SMARCA2 activ	beta cell repl	PfM18AAP inh	Granule exo CP1
S=c1[nH]nc(-c2cc(-c3ccccc3)n[nH]2)n1N=Cc1cccc(Oc2ccccc2)c1	x	x	x	-1	x	x	x
CC1CCN(CCCNC(=O)c2ccc3c(=O)n(Cc4ccc(Cl)cc4)c(=S)[nH]c3c2)CC1	71*	6	3	-2	-6	-12	11
COc1cc(OC)cc(C(=O)Oc2c(CN3CCOCC3)cc(Cl)c3cccnc23)c1	-2	1	-15	-2	-6	7	x
CN(Cc1ccccc1O)CC1CCCN(CCc2ccc(Cl)cc2)C1 (stereo unspecified)	69*	9	-6	0	-5	2	-12
COCCCNC(=O)Cn1nc(Cc2ccncc2)c2ccccc2c1=O	x	x	x	-2	x	x	x
O=C(Nc1ccc2nc(-c3cccs3)c(-c3cccs3)nc2c1)N1CCOCC1	101*	-139	9	2	-4	-4	99*
CN(C)CCC(Oc1ccccc1OCc1ccccc1)c1ccccc1 (stereo unspecified)	56*	-1	0	-1	-3	x	-4
CC(=O)N1CCc2c(sc(NC(=O)CN3C(=O)c4ccccc4C3=O)c2C(N)=O)C1	-5	-214	6	-3	1	10	x
C(=N\Nc1nc2ccccc2[nH]1)/c1ccccn1	-1	x	-25	1	x	5	x
CC(C)(C)NC(=O)C(OC(=O)c1cccs1)c1ccc(F)cc1 (stereo unspecified)	66*	-1	-4	-3	1	-1	-4
Cc1ccc2oc(C(=O)N(C)Cc3ccc(C)o3)c(C)c2c1	81*	12	20	-1	1	-73	24
COc1cccc(O[C@H]2C=C[C@@H](c3ccccc3)O[C@@H]2CO)c1	x	x	x	0	x	x	x
COc1ccc(CCN2C(=O)c3ccccc3NC2c2cc(Cl)c(O)c(OC)c2)cc1 (stereo unspecified)	77*	9	-2	3	-1	20	-3
Cc1cc(C)n(-c2nc(NCCN(C)C)c3c4c(sc3n2)CCCC4)n1	94*	x	-5	-3	-6	0	20
Cc1cc(OC(C)C(=O)N2CCN(c3ccc(F)cc3)CC2)c2c(C)c(C)c(=O)oc2c1 (stereo unspecified)	64*	0	-5	1	-5	-5	-12
Cc1ccc(-c2csc(NC(=O)CSc3nc4ccccc4[nH]3)n2)cc1	6	x	23	-3	x	-3	x
CCC(=O)N1CCc2cc(Br)c(S(=O)(=O)NCCCN(C)Cc3ccccc3)cc21	x	x	x	-3	x	x	x
O=C(c1ccc(Br)cc1)C(CN1CCOCC1)c1ccccc1 (stereo unspecified)	67*	12	36	-6	-7	-7	-10
S=c1[nH]nc(-c2ccco2)n1/N=C/c1cccs1	-6	12	-13	0	0	22	x
CCOC(=O)C(C)Sc1nc2c(c(=O)[nH]c(=O)n2C)n1CCc1ccccc1 (stereo unspecified)	1	-3	x	1	0	-15	x
C=CCNC(=O)CN(C(=O)Cc1ccc(Cl)cc1)c1cccc(Br)c1	x	x	x	7	x	x	x
COCOCCn1cc(CN2CCS(=O)(=O)N(Cc3ccc(-c4ccc(Cl)c(Cl)c4)cc3)C(C(C)C)C2=O)nn1 (stereo unspecified)	57*	x	x	-7	x	x	33
O=C(NCCCN1CCOCC1)c1ccc(/C=C2\Oc3ccccc3N(Cc3ccccc3F)C2=O)cc1	63*	x	2	-5	-8	2	-1
CCOc1ccc(N(CC(=O)NCCSc2ccccn2)S(=O)(=O)c2ccc(Cl)cc2)cc1	57*	-1	8	-2	-5	5	-5
COc1ccc(CN2C(=O)[C@@](O)(c3cccn3C)c3cc(F)ccc32)cc1	x	x	x	1	x	x	x
SMILES	Granule exo inh	ALR H2O2 inh	GASC-1 inh	SMARCA2 activ	beta cell repl	PfM18AAP inh	Granule exo CP1
Cc1cccc(C)c1OCC(O)CN(Cc1ccccc1O)C1CCCCC1 (stereo unspecified)	57*	13	-23	0	-6	-4	-4
CCOC(=O)N1CCN(C(=O)c2ccc(CS(=O)Cc3ccccc3Cl)o2)CC1 (stereo unspecified)	-3	u	7	-1	5	-8	x
CN(C)CC(=O)N[C@H]1C[C@@H]2O[C@@H](CO)CC[C@@H]2O[C@@H]1CCc1ccc(-c2ccc(F)cc2)cc1	x	x	x	-1	x	x	x
CCCCN(C)c1c(C)nc2ccc(C(=O)NCc3ccc4c(c3)OCO4)cn12	60*	x	x	-3	x	x	-12
Cc1ccc(NC(=O)CSc2nc3ccccc3c(=O)n2CCCN2CCCCC2)cc1Cl	79*	51	-1	-1	-7	1	58
Cc1cc(C=C(C#N)C#N)c(C)n1-c1ccccc1	2	-9	-7	0	0	1	x
CC(C)N(Cc1ccccc1)S(=O)(=O)c1ccc(F)cc1	64*	-25	-1	-3	-5	-2	-14
CCCOc1ccc(-c2nc(N3CCN(CC)CC3)c3ccccc3n2)cc1	82*	-6	10	0	-6	0	-10
CN1/C(=C/c2cccc[n+]2C)Sc2ccccc21	-6	32	1	0	-7	4	x
CCOC(=O)c1c(-c2ccc(OC)cc2)oc2ccc(O)cc12	63*	2	-2	-4	-4	10	-12
CCOC(=O)/C(=N\Nc1ccccc1Cl)N1CCN(Cc2ccccc2)CC1	-2	-14	0	-2	0	5	x
COc1cccc(NC(=O)Nc2nc3ncccn3c2-c2ccc(C(F)(F)F)cc2)c1	x	x	x	-1	x	x	x
COc1cc2c(cc1OC)[C@@H]1Cc3cc4c(cc3[C@H](C2)N1C)OCO4	79*	-4	3	-1	0	4	-14
COC(=O)C1CN(CCO)CCS(=O)(=O)N1Cc1cn(Cc2ccc(C)cc2)nn1 (stereo unspecified)	x	x	x	-2	x	x	x
Cc1cc(C)cc(N(CC(=O)NC2CCC(C)CC2)S(=O)(=O)c2ccc(Cl)s2)c1 (stereo unspecified)	x	x	x	3	x	x	x
O=C(NCc1ccccc1)C1(C(=O)C2CC2)CC(c2ccccc2C(F)(F)F)=NO1 (stereo unspecified)	x	x	x	0	x	x	x
Cc1cccc(C(=O)Nc2ccc(N3CCN(C(=O)c4ccco4)CC3)cc2)c1	-9	10	8	2	5	4	x
COc1ccccc1C(=O)NC1CCCCN(Cc2ccc(Cl)cc2)C1=O (stereo unspecified)	x	x	x	-2	x	x	x
CCC(=O)NC(=S)NNC(=O)c1ccc([N+](=O)[O-])cc1	1	19	-1	-2	-2	9	x
O=C(C(=O)N1CCN(C(=O)C2CCCC2)CC1)c1cccc(C(F)(F)F)c1	x	x	x	0	x	x	x
Cc1cc(C)cc(NC(=O)C2(C(=O)C3CC3)CC(c3ccccc3C(F)(F)F)=NO2)c1 (stereo unspecified)	x	x	x	-1	x	x	x
